Experimental findings from PubChem BioAssay AID1476 (National Center for Advancing Translational Sciences (NCATS), 2009) are described below.

Each structure is given as a SMILES string. Hit rate of the full screen: of about 200,000 compounds, about 4,500 (2.2%) were called active. Roughly 12% stayed inconclusive and do not appear here. For the sample, actives were picked, then their nearest neighbours and some compounds at random. Values without a mark were called inactive. Calls follow the shape of the dose curve; as a rule, active = well fitted inhibition curve with a large enough effect; inconclusive = small, poorly fitted or top-dose-only effect, or effect the other way; inactive = flat fitted curve, though single readings scatter.
Potency is read from the fitted curve at half-maximal effect.

Cruzipain (Trypanosoma cruzi), sequence (P25779 123-467 limits assumed): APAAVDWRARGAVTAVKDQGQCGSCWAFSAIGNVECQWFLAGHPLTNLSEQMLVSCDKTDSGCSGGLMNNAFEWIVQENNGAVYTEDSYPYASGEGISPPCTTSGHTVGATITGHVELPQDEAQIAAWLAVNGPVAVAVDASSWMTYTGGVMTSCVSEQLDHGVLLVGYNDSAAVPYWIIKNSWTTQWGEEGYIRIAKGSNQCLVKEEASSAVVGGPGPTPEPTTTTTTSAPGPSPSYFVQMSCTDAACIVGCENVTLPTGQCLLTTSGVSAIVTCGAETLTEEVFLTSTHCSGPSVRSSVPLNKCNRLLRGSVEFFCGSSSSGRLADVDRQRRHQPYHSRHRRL

This experiment has as its target Cruzipain (Trypanosoma cruzi) (UniProt P25779). The experiment in a line: qHTS Assay for Promiscuous and Specific Inhibitors of Cruzain (without detergent). Also: nearly all actives have a fitted effect of over 40% in size.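 As to max response, negative = inhibition: plate controls were enzyme without inhibitor for no effect and buffer without enzyme for full effect.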 Conditions: purified cruzain, Z-FR-AMC fluorescence, no detergent. An outline of the steps:
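Detergent-free condition (0.00005% Triton X-100) in acetate buffer pH 5.5 with DTT. 1.5 nM enzyme and compound were pre-mixed 15 min, then 2 uM Z-FR-AMC substrate added; reaction progress from fluorescence change between first and third reads (60 s).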
(Quantitative high-throughput screening tests each substance at several concentrations.)
`COc1ccc(/C=C(/CC(=O)Nc2ccc(C)cc2)c2nc3ccccc3s2)cc1`: the Potency was 31.6 µM (active). Consider `Cc1ccc(-c2nc3cccc(C)n3c2Nc2ccc3c(c2)OCCO3)cc1`, for which the max response, negative = inhibition is -0.169%.

Turning to `O=C(Nn1c(SCc2ccc([N+](=O)[O-])cc2)nc2ccccc2c1=O)c1ccc(F)cc1`, the Potency was 10 µM (active). Regarding `Nc1nc(N)c2[nH]c(CNc3ccc(C(=O)O)cc3)nc2n1`, the Potency was 3.98 µM (active). On to `O=C(NC(=S)Nc1ccc2oc(=O)ccc2c1)c1ccc(-c2cccc(Cl)c2Cl)o1`, for which the Potency is 5.01 µM (active). On to `O=C(NCc1ccccc1)c1ccc2c(c1)nc1n2CCCCC1`, for which the max response, negative = inhibition was -10.7%. Same read-out and setting: in the case of `CCOc1ccc(CNC(=O)c2ccc3c(c2)nnn3C2CCCC2)cc1` it was -5.67%; in that of `Cc1cc(C(=O)Nc2ccccc2N2CCOCC2)c2ccccc2n1`, 4.56%; in that of `O=C(Nc1cc(Cl)cc(Cl)c1)c1ccc2c(c1)N(Cc1cccc(Cl)c1)C(=O)c1ccccc1S2=O` (configuration not stated), -5.94%.

As to `O=C(c1ccc2c(c1)N(Cc1ccc(Cl)cc1)C(=O)c1ccccc1S2(=O)=O)N1CCCCC1`, the max response, negative = inhibition is 0.0442%. Still for that read-out and setting: as for `CCCOc1ccc(C(=O)Nc2ccc3oc(-c4cccc(Cl)c4Cl)nc3c2)cc1`, the figure is 7.94%.

Turning to `CCC(CC)C(=O)N1CC(=O)Nc2ccc(Br)cc2C1c1ccccc1` (configuration not stated), the max response, negative = inhibition is -0.646%. Same read-out and setting: in the case of `COC(=O)c1cc(NC(=O)CCc2c(C)nc3c4c(C)cc(C)nc4nn3c2C)cc(C(=O)OC)c1` it was -14.1%. Same read-out and setting: as for `C/C(=N\NC(=O)Cc1ccc(F)cc1)c1ccc(F)cc1`, the figure is 11.2%; as for `Cc1ccc(CN2CCCn3nc(C(=O)NCc4ccccc4Cl)cc3C2=O)cc1`, 12.6%; as for `CCN(c1ccccc1)S(=O)(=O)c1ccc(C(=O)Nc2nccs2)cc1`, 0.885%. As to `CC(C)=CC(=O)Nc1nnc(-c2ccc(F)cc2)s1`, the Potency is 12.6 µM (active). For the compound `COc1c(Cl)cc(C(=O)N(Cc2ccccc2F)C2CCS(=O)(=O)C2)cc1Cl` (configuration not stated), the max response, negative = inhibition was 6.06%. Same read-out and setting: as for `COc1ccc(CCNC(=O)CCCCn2c(=O)c3ccccc3n(Cc3ccccc3C)c2=O)cc1OC`, the figure is -7.48%. The same measure, in the same setting: in the case of `Cc1ccc(C(=O)Nc2nnc(-c3ccncc3)s2)o1` it was -16.9%; in that of `c1cncc(-c2nc(N3CCNCC3)c3ccccc3n2)c1`, 0.953%.

As for `N#Cc1ccc(-c2cccs2)nc1SCc1ccc(Br)cc1`, the max response, negative = inhibition is -6.69%. On the same count and under the same terms, in the case of `Cc1ccc(C2=NN(C(=O)CSc3nc(N)cc(N)n3)C(c3ccco3)C2)cc1` (configuration not stated) it was 4.32%; in that of `CC(=O)Nc1ccc(S(=O)(=O)NCC2CCC(C(=O)NCCc3ccccc3)CC2)cc1` (configuration not stated), -2.5%. For `CCn1c(SCC(=O)N/N=C/C=C/c2ccccc2[N+](=O)[O-])nnc1-c1ccccc1`, the max response, negative = inhibition was -1.88%. Regarding `Cc1nc2ccccn2c(=O)c1NC(=O)c1c(F)cccc1F`, the max response, negative = inhibition is -1.01%. Regarding `CCCCOc1ccc(C(=O)N2CC(=O)Nc3ccc(Br)cc3C2c2ccc(F)cc2)cc1` (configuration not stated), the Potency was 25.1 µM (active). On to `Cc1nc2ccccc2cc1C(=O)N/N=C/c1ccc([N+](=O)[O-])cc1`, for which the max response, negative = inhibition was -1.64%.

Regarding `O=C(CCCN1C(=O)/C(=C\c2ccco2)SC1=S)Nc1cccc2ccccc12`, the max response, negative = inhibition is -12.6%. Take `Cc1ccccc1OCc1nc2c3cnn(-c4ccccc4F)c3ncn2n1`: the max response, negative = inhibition was -7.52%. The same measure, in the same setting: in the case of `CCN(CC(=O)Nc1ccc2c(c1)OCCO2)Cc1cc(=O)oc2cc(C)c(C)cc12` it was -1.71%; in that of `Cc1cccc(NC(=O)c2ccc3nc(C(C)C)oc3c2)c1C`, -5.86%; in that of `COc1ccccc1N1CCN(C(CNC(=O)C(=O)NCc2ccc(C)cc2)c2cccnc2)CC1` (configuration not stated), 1.39%. On the same count and under the same terms, in the case of `CC1CCCN(c2csc3ccc(F)cc3c2=O)C1` (configuration not stated) it was 1.1%. As to `Cc1ccc(CNC(=O)CSC2=Nc3ccccc3C3=NC(C)C(=O)N23)cc1` (configuration not stated), the max response, negative = inhibition was -15.8%. Still for that read-out and setting: as for `COc1cccc(/C=C(/CC(=O)Nc2ccc(N3CCOCC3)cc2)c2nc3ccccc3s2)c1`, the figure is -7.21%; as for `COCC(=O)Nc1nnc(COc2ccccc2)s1`, 2.8%.

For the compound `C/C(=N\NC(=O)c1nc(C)cc(C)n1)c1ccccc1`, the max response, negative = inhibition is 4.34%. As for `O=C(CCCCn1c(=O)c2ccccc2n(CC(=O)Nc2cccc(C(F)(F)F)c2)c1=O)NCc1ccc2c(c1)OCO2`, the max response, negative = inhibition was 16.7%. As for `COc1ccc2c(c1)c(N1CCCC1=O)c(C(=O)Nc1ccccc1C(F)(F)F)n2C`, the max response, negative = inhibition was -10%.

With `Cc1cccc(C(=O)NCCCN2CCCC2=O)c1`, the max response, negative = inhibition was -2.37%. As to `c1ccc2[nH]c(-c3nc4ccccc4[nH]3)nc2c1`, the max response, negative = inhibition is 9%.

In the case of `COc1cc(/C=N/O)ccc1OCc1ccc([N+](=O)[O-])cc1`, the max response, negative = inhibition was 0.78%. In the case of `O=C(CN1C(=O)/C(=C\c2ccccc2F)SC1=S)Nc1nc2ccccc2s1`, the Potency was 7.94 µM (active). Turning to `Cc1ccc2c(c1)N(C(=O)CCC(=O)NCc1ccccc1F)CC(C)O2` (configuration not stated), the max response, negative = inhibition was 2.02%. Same read-out and setting: as for `CCCCOc1ccc(CNC(=O)c2ccc3c(c2)N(C)C(=O)C2CCCCN32)cc1` (configuration not stated), the figure is 13.9%. `CCCc1ccc(OCc2ccc(C(=O)N/N=C/c3cccc([N+](=O)[O-])c3)o2)c(OC)c1`: the Potency was 6.31 µM (active). Turning to `Cc1ccc(-n2c(SCC(=O)N/N=C/C=C/c3ccccc3[N+](=O)[O-])nc3ccccc3c2=O)cc1`, the Potency is 25.1 µM (active). For `COc1cccc(Cn2c(SCc3ccc(C(=O)N4CCCCC4)cc3)nc3ccncc32)c1`, the max response, negative = inhibition was 12.2%. For `Cc1occc1C(=O)Nc1nnc(-c2ccncc2)s1`, the max response, negative = inhibition is -3.11%. Same read-out and setting: as for `Cc1cnc(C(=O)OCC(=O)Nc2ccc(Cl)cc2Cl)cn1`, the figure is -17.8%; as for `CCOCc1nnc(NC(=O)CSc2ccc(C)cc2)s1`, 1.04%. The same measure, in the same setting: in the case of `Cc1cc(C)c2nc(NC(=O)C3CCCO3)sc2c1` (configuration not stated) it was 0.42%; in that of `COc1cc(OC)c(NC(=O)Cc2ccc(-n3c(C)nc4cccnc43)cc2)cc1Cl`, 4.77%. In the case of `Cc1ccc(N2C(=O)C3N=NN(CC(=O)N4N=C(c5cccc6ccccc56)CC4c4ccccc4)C3C2=O)cc1` (configuration not stated), the Potency is 7.94 µM (active). As to `O=C1C2N=NN(CC(=O)N3N=C(c4cccc5ccccc45)CC3c3ccccc3)C2C(=O)N1c1ccccc1` (configuration not stated), the Potency was 5.01 µM (active).

On to `Cc1ccccc1C(=O)NNC(=O)CN1C(=O)c2ccccc2C1=O`, for which the max response, negative = inhibition is -8.81%. On the same count and under the same terms, as for `COCCN(CCOC)S(=O)(=O)c1ccc(C(=O)Nc2nc3c(s2)CCc2ccccc2-3)cc1`, the figure is -1.58%. Still for that read-out and setting: as for `COc1ccc(CC(=O)Nc2nnc3n2CCS3)cc1OC`, the figure is 3.34%.

As for `CCc1ccc(-n2nnc(-c3nc(-c4ccccc4)no3)c2C)cc1`, the max response, negative = inhibition was 11.5%. On the same count and under the same terms, as for `O=C(NC1CC(=O)N(c2ccc(F)cc2)C1)c1cccs1` (configuration not stated), the figure is 8.85%. Consider `Cc1ccc(CNC(=O)CCC(=O)N2CC(C)Sc3ccccc32)cc1` (configuration not stated), for which the max response, negative = inhibition is 3.17%. Turning to `COc1ccc(C(F)(F)F)cc1NC(=O)c1sc2nc(-c3cccs3)ccc2c1N`, the max response, negative = inhibition was -12.3%. Still for that read-out and setting: in the case of `Cc1ccc(CNC(=O)Cn2c(=O)ccc3cc(S(=O)(=O)N4CCCC4)ccc32)cc1` it was -9.4%. As to `COc1ccc(CN2CCn3ncc(C(=O)Nc4ccc(Cl)cc4Cl)c3C2=O)cc1`, the Potency is 5.01 µM (active). On to `CCOC(=O)c1ccc2c(c1)N(Cc1cccc(OC)c1)C(=O)c1ccccc1S2(=O)=O`, for which the max response, negative = inhibition was -13.7%. For the compound `O=C(CCn1c(SCC(=O)c2ccccc2)nc2ccccc2c1=O)NCc1ccc(F)cc1`, the max response, negative = inhibition was -24.2%. Same read-out and setting: as for `O=C(Nc1ccc(O)c(-c2nc3ccccc3o2)c1)c1ccc(-c2cccc(Cl)c2)o1`, the figure is 1.11%.

For `Cc1ccccc1NC(=O)CCOc1ccccc1`, the max response, negative = inhibition is -3.79%. On the same count and under the same terms, in the case of `CN(C)c1ccnc(Oc2ccc(F)cc2)c1C#N` it was -8.17%.

Consider `COc1ccccc1NC(=O)c1oc2ccccc2c1NC(=O)COc1ccccc1OC`, for which the max response, negative = inhibition was -7.97%. Same read-out and setting: as for `O=C(OCc1nc2ccccc2[nH]1)C1CCCCC1`, the figure is 6.92%. Consider `Cc1ccc(C2=N/C(=C\c3ccc(OS(=O)(=O)c4ccc(C)cc4)cc3)C(=O)O2)cc1`, for which the Potency was 20 µM (active). `Cc1cccc(N=C2NN=C(c3c[nH]c4ccccc34)CS2)c1`: the Potency is 7.94 µM (active).

In the case of `Cc1[nH]c2ccccc2c1/C=N\NC(=O)Cn1nnc(-c2ccccc2)n1`, the Potency was 7.94 µM (active). For `Cc1ccc2cccc(NC(=O)c3ccc(OC(C)C)cc3)c2n1`, the max response, negative = inhibition is -1.78%. The same measure, in the same setting: as for `Cc1nc(SCC(=O)Nc2ccc(C(=O)O)cc2)n[nH]1`, the figure is 6.79%; as for `COc1ccc(CCNC(=O)CCCn2c(=O)c3ccccc3n(Cc3ccc(C)cc3)c2=O)cc1OC`, -4.62%; as for `COc1ccc(CNC(=O)c2cc3c(=O)[nH]c4ccc(C)cc4c3s2)c(OC)c1`, 8.63%. As to `CN1CCN(C2(CNC(=O)COc3ccc(C(C)(C)C)cc3)CCCCC2)CC1`, the max response, negative = inhibition was -0.272%.

For `CCOC(=O)Cn1c(=O)n(C2CCCCC2)c2nc(-c3cccc(OC)c3)nc(C(N)=O)c21`, the max response, negative = inhibition is -11%.

Regarding `C=CCN(CC=C)S(=O)(=O)c1ccc(C(=O)Nc2nc3c(s2)CCc2ccccc2-3)cc1`, the Potency is 10 µM (active). On to `O=C(Nc1nc2ccccc2s1)c1ccc2c(c1)OCO2`, for which the max response, negative = inhibition was -5.87%. Consider `Cc1nc(SCC(=O)Nc2cc(C)on2)c2c(C)c(C)sc2n1`, for which the max response, negative = inhibition was -4.16%. On the same count and under the same terms, as for `CCOc1ccc(N(CC)S(=O)(=O)N2CCCC(C(=O)Nc3ccc(C(C)=O)cc3)C2)cc1` (configuration not stated), the figure is -0.766%.

As to `COc1ccc(CCNC(=O)c2cnc3sc(N4CCCCCC4)nn3c2=O)cc1OC`, the max response, negative = inhibition was 2.6%.

With `COc1ccc(C(=O)NNS(=O)(=O)c2ccc(C)cc2)cc1`, the max response, negative = inhibition is -9.3%.

On to `COc1ccc(S(=O)(=O)c2c(Nc3ccc(C)cc3)sc(C(=O)c3ccc(C)cc3)c2N)cc1`, for which the Potency was 5.01 µM (active).

With `COc1cccc(C(=O)c2sc3nc(-c4ccccc4)cc(C(F)(F)F)c3c2N)c1`, the max response, negative = inhibition is -13.2%. Same read-out and setting: as for `CC(=O)c1c(Nc2ccccc2)sc(C(=O)c2ccccc2)c1C`, the figure is 5.34%.

As to `CO/N=C(/CS(=O)(=O)c1ccc(Br)cc1)c1ccc(OC)cc1`, the max response, negative = inhibition is 0.45%. Take `COc1ccc(S(=O)(=O)c2c(Nc3cccc(Cl)c3)sc(C(=O)c3ccccc3)c2N)cc1`: the Potency was 3.98 µM (active).
